Records with an inconclusive call do not appear. A call without a number means that no potency is given here. The source made the active and inactive calls. Calls come from the whole dose curve; as a rule, active = well fitted curve in the direction sought with a large enough effect; inconclusive = small, poorly fitted or top-dose-only effect, or effect the other way, or another doubt; inactive = no such curve, though single readings can be large or run the other way.
Assay: Secondary Assay for lipid storage modulators: Hela cell LDSA assay for probe SAR
Conditions: HeLa lipid droplet accumulation, BODIPY 493/503 cytometry, oleate-fed; series mostly up to 46.1 µM
Description: NIH Molecular Libraries Probe Production Centers Network [MLPCN] NIH Chemical Genomics Center [NCGC] MLPCN Grant: 1 R03 MH085686-01 Assay Submitter (PI): Beller, Mathias; Max-Planck-Institut fur Biophysikalische Chemie NCGC Assay Overview: Storing lipids as a reservoir for energy or the anabolism of elementary metabolites is a common feature of probably all cells and is conserved from bacteria to humans. The universal cellular lipid storage organelle is the so-called lipid storage droplet (LD). Although ubiquitous, LDs share a simple structure composed of a hydrophobic core that harbors the storage lipids, which is shielded by a droplet-specific phospholipid monolayer to which proteins are attached. The current model of LD biogenesis involves an incorporation of the lipid core into the membrane leaflets of the endoplasmic reticulum (ER) followed by a subsequent budding-like maturation of a LD, which ultimately pinches off. Once released, LD volume can increase by localized lipogenesis or fusion of existing droplet. Storage lipids are re-mobilized enzymatically by lipase activity. Lipase regulation in the adipocyte is heavily studied and involves multiple components including catecholamine signaling, the LD-associated proteins Perilipin and comparative gene identification (CGI-58) and at least two lipases named hormone sensitive lipase (HSL) and adipocyte triglyceride lipase (ATGL). LD regulation outside of the adipocyte is poorly understood and only few components are known. However, there is an urgent need to learn more about ectopic fat depots as mislocalized storage of lipids, for example in the liver or muscle, is an eminent health problem associated with insulin resistance or the metabolic syndrome.
NCGC Assay Protocol Summary: The assay was performed with Hela cells, using an oleic acid feeding protocol similar to the S3 assay. We dispensed 4 uL of cells to give 700 cells/well into Greiner bio-one 1,536-well plates (black walled, clear bottom). Triacsin C (Sigma-Aldrich T-4540), an inhibitor of long-chain fatty acyl CoA synthetase that blocks synthesis of triglycerides, was used as a positive control for lipid under-storage using a final concentration of 20 uM. The orexin antagonist, SB408124 - previously identified to stimulate lipid over-storage, was used as a positive control for lipid over-storage using a final concentration of 20 uM. A total of 23 nL of compound solution of different concentrations were transferred to the assay plates using a Kalypsys pin tool equipped with a 1,536-pin array containing 10-nL slotted pins (FP1S10, 0.457-mm diameter, 50.8 mm long; V&P Scientific). One microliter of oleic acid was added (400 uM final concentration), and the plate was lidded with stainless steel rubber gasket lined lids containing pinholes. After 18-24 h incubation at […] and 95% humidity, 4 uL of the dyes BODIPY 493/503 (Molecular Probes) and the Cell Tracker Red CMTPX dye (Molecular Probes) were added to the wells to stain lipid droplets and enumerate cell number, respectively. Fluorescence was detected by excitation of the fluorophores with a 488-nm laser on an Acumen Explorer (TTP Lab Tech). The total intensity in channel 2 (500-530 nm) reflected lipid droplet accumulation. Cells were detected using channel 3 (575-640 nm) with 5-um width and 100-um depth filters. The ratio of the number of objects in PMT channel 2 over the number of objects in PMT channel 3 was also calculated. Percent activity was computed relative to an internal control (100% inhibited lipid droplet deposition due to the presence of 20 uM Triacsin C), which was added to 32 wells/plate.

| Compound | Potency |
| --- | --- |
| CCOC(=O)C1CCN(C(=O)C2(NC(=O)NCc3ccccc3)CCCCC2)CC1 | inactive |
| Cc1ccc(-c2cnc(SCC(=O)Nc3nc(C)cs3)n2Cc2ccco2)cc1 | inactive |
| COc1ccc(-c2cnc(SCC(=O)Nc3nc(C)cs3)n2Cc2ccco2)cc1 | inactive |
| O=C(Cc1ccccc1)NC1CCCc2c1cnn2-c1ccc(F)cc1F (stereo not given) | inactive |
| O=C(NC1CCCc2c1cnn2-c1cc(F)cc(F)c1)c1cccc2nccnc12 (stereo not given) | 8.65 µM (active) |
| COc1ccc(CCNC(=O)c2cc3sccc3n2Cc2ccccc2)cc1OC | inactive |
| O=C(NC1CCCc2c1cnn2-c1ccc(F)cc1F)c1ccn[nH]1 (stereo not given) | inactive |
| O=C(NC1CCCc2c1cnn2-c1ccc(F)cc1F)C1CCCCN1 (stereo not given) | inactive |
| O=C(NC1CCCc2c1cnn2-c1ccc(F)cc1F)c1ccccc1 (stereo not given) | inactive |
| CCOc1ccc(CCNC(=O)c2cc3sc(CC)cc3n2C)cc1OCC | 0.217 µM (active) |
| CN(C)CC(=O)NC1CCCc2c1cnn2-c1ccc(F)cc1F (stereo not given) | inactive |
| COc1ccc(-c2cnc(SCC(=O)Nc3nccs3)n2Cc2ccccc2)cc1 | inactive |
| CCOc1ccc(CCNC(=O)c2cc3sccc3[nH]2)cc1OCC | inactive |
| O=C(NC1CCCCC1)NC1(C(=O)N2CCCC2)CCCCC1 | inactive |
| COc1ccc(CCNC(=O)c2cc3sccc3n2Cc2ccc(Cl)cc2)cc1OC | inactive |

Source: PubChem BioAssay AID488900 (National Center for Advancing Translational Sciences (NCATS), 2010)
